Reference: PubChem BioAssay AID1851 (National Center for Advancing Translational Sciences (NCATS), 2009)
Out of some 16,000 compounds screened, about 2,600 (16%) were called active. Roughly 20% stayed inconclusive and do not appear here. A selection follows. Values without a mark were called inactive. Calls follow the shape of the dose curve; as a rule, active = well fitted curve in the direction sought with a large enough effect; inconclusive = small, poorly fitted or top-dose-only effect, or effect the other way; inactive = no such curve, though single readings can be large or run the other way.

Target: Cytochrome P450 2D6 (Homo sapiens) (UniProt P10635)
Test: Cytochrome panel assay with activity outcomes
Settings: recombinant CYP, pro-luciferin dealkylation, luminescence, p450-cyp2d6; series mostly up to 57.1 µM; activity, negative = inhibition: at the top concentration
% is scaled to controls: 0 for no effect and ±100 for the full control effect.

Sequence of Cytochrome P450 2D6 (Homo sapiens) (P10635 whole entry, looked up): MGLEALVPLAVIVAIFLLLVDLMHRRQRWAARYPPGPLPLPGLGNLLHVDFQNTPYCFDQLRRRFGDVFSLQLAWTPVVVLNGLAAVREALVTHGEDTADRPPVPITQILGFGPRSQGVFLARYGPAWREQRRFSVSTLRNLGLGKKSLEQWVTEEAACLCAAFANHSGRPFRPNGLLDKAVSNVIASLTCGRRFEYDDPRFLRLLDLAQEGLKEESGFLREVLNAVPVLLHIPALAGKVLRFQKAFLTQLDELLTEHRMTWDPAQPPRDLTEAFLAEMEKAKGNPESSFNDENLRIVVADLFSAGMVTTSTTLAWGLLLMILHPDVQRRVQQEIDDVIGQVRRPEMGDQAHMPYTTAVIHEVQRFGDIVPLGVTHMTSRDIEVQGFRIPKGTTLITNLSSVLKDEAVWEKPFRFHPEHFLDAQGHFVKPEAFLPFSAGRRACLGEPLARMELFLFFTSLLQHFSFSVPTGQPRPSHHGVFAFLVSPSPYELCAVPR

Row | Structure (SMILES) | activity, negative = inhibition | AC50
1 | C/C(=N\N=C1\NC(=O)CC(C(=O)O)S1)c1cccs1 (stereo unspecified) | -14.7% | –
2 | CCn1nc(C(=O)Nc2ccccc2C)c(Cl)c1Cl | 0.463% | –
3 | Cn1cnc([N+](=O)[O-])c1Sc1nc(N)nc2c1ncn2Cc1ccccc1 | 15.1% [at 11.4 µM] | –
4 | CCCCCSc1nnc(C)c(=O)[nH]1 | 9.5% | –
5 | CN1CCN(c2ncc3nc(-c4ccc(F)cc4)c(=O)n(C4CC4)c3n2)CC1 | 2.59% | –
6 | CC(=O)NS(=O)(=O)c1ccc(NC(=S)NC(=O)C(C)(C)C)cc1 | 8.65% | –
7 | O=S(=O)(O)c1ccc(-c2nnc(-c3ccccn3)nc2-c2ccc(S(=O)(=O)O)o2)o1 | 16.6% [at 11.4 µM] | –
8 | Cc1cccc(C)c1OC[C@@H](N)C(C)C | – | 15.8 µM (active)
9 | COc1cc(C(=O)Nc2cc(C(F)(F)F)ccc2Cl)cc(OC)c1OC | -5.08% | –
10 | Cc1nn(CC(O)COc2ccc3c(c2)CCC3)c(C)c1Br (stereo unspecified) | -17% | –
11 | COc1cc(C2C(C(=O)OCCC#N)=C(C)NC3=C2S(=O)(=O)c2ccccc23)cc(OC)c1OC (stereo unspecified) | -6.84% | –
12 | CC1CCCC(n2c(=S)[nH]c3ccccc3c2=O)C1C (stereo unspecified) | -26.2% | –
13 | CN(CCC#N)C(=O)c1ccc(CNS(=O)(=O)c2ccc(F)cc2)cc1 | – | 28.2 µM (active)
14 | CC1CC(C)CN(C/C=C/c2ccccc2[N+](=O)[O-])C1 (stereo unspecified) | – | 0.631 µM (active)
15 | CCOC(=O)c1[nH]c(C)c(/C(O)=C2\C(=O)C(=O)N(CCN3CCOCC3)C2c2cccs2)c1C (stereo unspecified) | -7.66% | –
16 | O=c1onc2cnc3ccccc3n12 | 5.31% | –
17 | CC(=O)OC[C@@H]1O[C@@H](O/N=C2/C[C@@H](O)[C@@H](O)[C@@H]3[C@@H]4C(=O)N(Cc5ccc6c(c5)OCO6)C(=O)[C@H]4CC[C@@H]23)[C@H](OC(C)=O)[C@H](OC(C)=O)[C@@H]1OC(C)=O | -5.23% [at 11.4 µM] | –
18 | CSc1nc2nc3c(c(=O)n2[nH]1)CN(Cc1ccccc1)CC3 | -6.12% | –
19 | COCCCNC(=O)c1c(N)n(/N=C/c2ccccn2)c2nc3ccccc3nc12 | -5.07% | –
20 | Clc1ccccc1-c1ccc2ncnc(NCc3cccnc3)c2c1 | – | 6.31 µM (active)
21 | CC1(C)CO[C@H](CC(=O)O)CN1 | – | 0.00631 µM (active)
22 | Cc1ccc(-n2c(O)c(/C=N/n3cnnc3)c3ccccc3c2=O)cc1 | -15.6% | –

Row | Structure (SMILES) | activity, negative = inhibition | AC50
23 | COC(=O)c1ccc(N2CCN(c3ccccc3)CC2)c(NC(=O)C2CC2)c1 | 10.2% | –
24 | COc1ccc(-n2c(=O)c(-c3cccs3)nc3cnc(Nc4cccc(OC)c4)nc32)cc1 | 6% | –
25 | Cc1ccccc1/C=C\C1=NCCN1 | – | 25.1 µM (active)
26 | CCN1C(=O)C(O)(CC(=O)/C=C/C=C/c2ccccc2)c2ccccc21 (stereo unspecified) | -17.9% | –
27 | COc1cc(OC)c(C2N(c3cc(C)on3)C(=O)C3CCCN32)cc1OC (stereo unspecified) | 12.7% | –
28 | COc1cccc(Sc2cc(N3CCOCC3)nc(-c3ccccc3)n2)c1 | -3.46% | –
29 | CCOc1ccc(C(=O)Nc2cccc(-c3cc4ccccc4oc3=O)c2)cc1[N+](=O)[O-] | -14.9% | –
30 | O=C(O)C(=O)/C=C(\O)c1ccc(Br)cc1 | -0.0145% [at 11.4 µM] | –
31 | C/C(CCN1CCc2nc(-c3ccccc3)c(-c3ccccc3)cc2C1)=N\O[C@@H](C)CN1CCCCc2nc(C)c(C)cc21 | -4.1% [at 11.4 µM] | –
32 | CC1=NN(c2ccccc2)C(=O)/C1=C\c1c(C)[nH]n(-c2ccccc2)c1=O | 7.79% | –
33 | O=C1c2ccccc2C(=O)N1CCCCN(C(=O)c1cccc([N+](=O)[O-])c1)c1ccc(Cl)cc1 | -20.7% | –
34 | O=C(NCCc1cccs1)C1CC(c2c(Cl)cccc2Cl)=NO1 (stereo unspecified) | – | 5.01 µM (active)
35 | CC(C)Cn1cnc2c(Sc3c([N+](=O)[O-])ncn3C)nc(N)nc21 | 8.92% [at 11.4 µM] | –
36 | CC(C)C1NC(=S)N(Cc2ccccc2)C1=O (stereo unspecified) | 10% | –
37 | Cc1ccc(C(c2nnnn2CC2CCCO2)N2CCN(C(=O)c3ccco3)CC2)cc1 (stereo unspecified) | -15.5% | –
38 | COc1ccc(-n2c(=O)c(C)nc3cnc(N(C)C)nc32)cc1 | 3.79% | –
39 | CCO[P@]1(=O)OC[C@@H]2O[C@H](n3cnc4c(N)ncnc43)[C@H](O)[C@@H]2O1 | 4.83% [at 11.4 µM] | –
40 | COC(=O)CCC(=O)Nc1cccc2ccccc12 | 3.01% | –
41 | S=c1[nH]c2cc(Cl)ccc2s1 | -23.7% | –
42 | O=C(CCCCCn1c(=S)[nH]c2cc3c(cc2c1=O)OCO3)N1CCN(C2CCCCC2)CC1 | – | 8.91 µM (active)
43 | COc1ccc(CC(=O)NCc2ccccn2)cc1OC | -3.31% | –
44 | O=C(Nc1ccc(-n2nncc2-c2ccco2)cc1)c1ccc(F)cc1 | – | 1.12 µM (active)

Row | Structure (SMILES) | activity, negative = inhibition | AC50
45 | O=C(c1ccc(-c2nnc(Nc3ccccc3)c3ccccc23)cc1)N1C[C@H]2C[C@H](C1)c1cccc(=O)n1C2 | -7.8% | –
46 | CCn1c(SCC(=O)NC2CCCCC2)nnc1-c1cc2cccc(OC)c2o1 | -23.6% | –
47 | COC(=O)[C@]1(C)CCC(c2ccc(C)cc2)=C(CC(=O)O)C1 | 13.4% [at 11.4 µM] | –
48 | COc1ccc2c(c1)C(c1ccc([N+](=O)[O-])cc1)=NNC(c1ccco1)=N2 | – | 11.2 µM (active)
49 | CCOc1ccc(N(C(=O)/C=C/C(=O)Nc2cc(C)on2)C(C(=O)NC2CCCC2)c2ccccc2C)cc1 (stereo unspecified) | – | 14.1 µM (active)
50 | COCCn1c(=O)c(C)nc2cnc(Oc3ccc(OC)cc3)nc21 | -8.18% | –
51 | C[C@@H](NCc1cc(Br)cc2[nH]c(=O)c(=O)[nH]c12)P(=O)(O)O | -8.92% | –
52 | Cc1c(C(=O)Nc2cccc(C(F)(F)F)c2)oc2ccc(S(=O)(=O)N3CCOCC3)cc12 | -8.55% | –
53 | COCCn1c(=O)c(-c2cccs2)nc2cnc(Oc3ccccc3)nc21 | -9.87% | –
54 | CC(C)(C)COS(=O)OCC(C)(C)C | -1.05% [at 11.4 µM] | –
55 | Cn1c2c(c(=O)n(C)c1=O)[C@@H]1c3c(ccc4ccccc34)OC[C@@H]1CO2 | -7.85% | –
56 | N#C/C(=C\c1ccc(Cl)cc1)c1nc2ncccc2[nH]1 | – | 12.6 µM (active)
57 | CO[C@H]1COC(=O)C/C=C\[C@@H](C)COC(=O)[C@@H](OCc2ccccc2)/C=C\[C@@H]1C | 1.83% [at 11.4 µM] | –
58 | CCS(=O)(=O)N1CCC[C@H]2CN3CCc4cc(OC)ccc4[C@@H]3C[C@@H]21 | 1.15% | –
59 | COCCCNC(=O)CCC(=O)Nc1ccc2nc(N3CCOCC3)cc(C)c2c1 | -4.97% | –
60 | CC(=O)N1CCC2(CC1)CN(c1ccncc1)C2 | 11.3% | –
61 | N[C@@](CC(=O)O)(Cc1ccccc1)C(=O)O | 7.77% [at 11.4 µM] | –
62 | Cn1cc(-c2nc3cncnc3n(Cc3ccc(F)cc3)c2=O)c2ccccc21 | 11.3% | –
63 | N#CC(C#N)=CNCCN1CCN(C=C(C#N)C#N)CC1 | 5.03% [at 11.4 µM] | –
64 | O=C(NCCc1c[nH]c2ccccc12)[C@H]1C[C@@H]1[C@H](NP(=O)(c1ccccc1)c1ccccc1)c1ccccc1 | -6.77% | –
65 | CC(C)C(=O)NCCn1ccc2ccccc21 | -12.4% | –
66 | Cn1c(=O)c(-c2ccc(Cl)cc2)nc2cnc(N3CCOCC3)nc21 | 0.0181% | –
